Measurements as given in the supplement of paper PMC11732987, “Enantioselective OTUD7B fragment discovery through chemoproteomics screening and high-throughput optimisation” (Communications Chemistry, 2025).

What was measured:
Assay in all cases: log2 ratio of Biotin-Ahx-Ub-VS probe labelling (fragment/DMSO); higher = less target engagement (more negative = stronger competition), active = hit call of the paper (q ≤ 0.05, log2 ratio ≤ -1)
Details in all cases: compound concentration: 200 uM; treatment time: 3 h
[1] = molecular target: T1, USP19 (UniProt O94966)
T1 sequence (whole entry): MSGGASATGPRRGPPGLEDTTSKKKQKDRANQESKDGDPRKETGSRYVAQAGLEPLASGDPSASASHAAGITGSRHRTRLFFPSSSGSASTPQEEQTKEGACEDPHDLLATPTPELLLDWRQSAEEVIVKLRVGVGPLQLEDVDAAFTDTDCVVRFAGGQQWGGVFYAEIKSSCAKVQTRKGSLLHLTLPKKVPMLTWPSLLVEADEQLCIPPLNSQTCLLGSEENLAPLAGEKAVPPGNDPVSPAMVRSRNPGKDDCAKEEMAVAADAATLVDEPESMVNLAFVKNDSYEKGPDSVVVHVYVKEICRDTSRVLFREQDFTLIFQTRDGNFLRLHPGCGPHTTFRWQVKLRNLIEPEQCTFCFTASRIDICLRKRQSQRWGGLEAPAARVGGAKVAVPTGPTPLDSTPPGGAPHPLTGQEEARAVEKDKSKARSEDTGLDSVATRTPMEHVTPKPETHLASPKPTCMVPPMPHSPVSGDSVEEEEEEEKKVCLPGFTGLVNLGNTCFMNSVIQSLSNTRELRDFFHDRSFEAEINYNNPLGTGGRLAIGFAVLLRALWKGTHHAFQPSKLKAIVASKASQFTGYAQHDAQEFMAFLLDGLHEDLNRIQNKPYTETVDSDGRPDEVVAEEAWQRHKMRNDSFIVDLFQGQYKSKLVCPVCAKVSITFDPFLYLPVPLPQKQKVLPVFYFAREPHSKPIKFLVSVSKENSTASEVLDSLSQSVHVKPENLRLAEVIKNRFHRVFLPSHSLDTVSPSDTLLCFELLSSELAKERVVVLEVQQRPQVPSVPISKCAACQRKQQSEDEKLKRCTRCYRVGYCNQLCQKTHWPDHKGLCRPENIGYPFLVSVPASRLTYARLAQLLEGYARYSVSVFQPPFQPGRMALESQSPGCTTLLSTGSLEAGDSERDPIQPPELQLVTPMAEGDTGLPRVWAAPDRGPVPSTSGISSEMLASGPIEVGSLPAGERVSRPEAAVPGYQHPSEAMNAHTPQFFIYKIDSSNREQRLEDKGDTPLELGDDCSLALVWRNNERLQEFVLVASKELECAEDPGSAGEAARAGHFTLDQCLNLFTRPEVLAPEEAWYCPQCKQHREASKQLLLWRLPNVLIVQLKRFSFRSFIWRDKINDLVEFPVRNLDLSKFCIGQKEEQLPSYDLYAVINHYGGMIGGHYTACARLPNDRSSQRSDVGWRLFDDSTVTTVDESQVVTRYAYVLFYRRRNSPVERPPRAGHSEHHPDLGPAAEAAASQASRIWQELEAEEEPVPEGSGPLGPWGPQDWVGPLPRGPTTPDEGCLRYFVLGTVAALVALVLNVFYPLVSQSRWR
Method in brief: (§1)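 Labelled DUBs from HEK293T lysate were NeutrAvidin-enriched, digested with LysC and trypsin, and run by diaPASEF LC-MS/MS. Before that, each 495 µg sample in Tris/CHAPS/IGEPAL buffer with protease inhibitors was treated in triplicate with fragment at 200 µM or vehicle for 3 h, then with Biotin-Ahx-Ub-VS at 0.5 µM final for 1 h. Values are average log2 ratios of fragment over vehicle by unpaired t-test, based on global-median-normalised Spectronaut label-free quantities from proteins with ≥2 unique peptides.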

[2] = molecular target: T2, USP22 (UniProt Q9UPT9)
T2 sequence (whole entry): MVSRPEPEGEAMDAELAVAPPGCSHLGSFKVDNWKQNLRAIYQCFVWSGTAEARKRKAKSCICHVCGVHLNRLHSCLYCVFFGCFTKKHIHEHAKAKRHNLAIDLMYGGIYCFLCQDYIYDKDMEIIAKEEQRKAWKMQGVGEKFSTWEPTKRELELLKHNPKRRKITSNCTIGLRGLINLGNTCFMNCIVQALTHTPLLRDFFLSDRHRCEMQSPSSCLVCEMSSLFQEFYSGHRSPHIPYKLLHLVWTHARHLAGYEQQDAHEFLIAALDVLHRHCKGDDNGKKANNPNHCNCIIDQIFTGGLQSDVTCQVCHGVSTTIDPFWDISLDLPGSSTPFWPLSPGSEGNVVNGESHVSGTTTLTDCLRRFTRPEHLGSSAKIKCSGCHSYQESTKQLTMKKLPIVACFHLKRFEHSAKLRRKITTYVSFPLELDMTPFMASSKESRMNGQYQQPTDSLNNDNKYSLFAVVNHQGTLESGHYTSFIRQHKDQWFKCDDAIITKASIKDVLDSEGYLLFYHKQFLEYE
Method in brief: as §1

[3] = molecular target: USP24 (UniProt Q9UPU5)
Chain of USP24 (Q9UPU5 whole entry): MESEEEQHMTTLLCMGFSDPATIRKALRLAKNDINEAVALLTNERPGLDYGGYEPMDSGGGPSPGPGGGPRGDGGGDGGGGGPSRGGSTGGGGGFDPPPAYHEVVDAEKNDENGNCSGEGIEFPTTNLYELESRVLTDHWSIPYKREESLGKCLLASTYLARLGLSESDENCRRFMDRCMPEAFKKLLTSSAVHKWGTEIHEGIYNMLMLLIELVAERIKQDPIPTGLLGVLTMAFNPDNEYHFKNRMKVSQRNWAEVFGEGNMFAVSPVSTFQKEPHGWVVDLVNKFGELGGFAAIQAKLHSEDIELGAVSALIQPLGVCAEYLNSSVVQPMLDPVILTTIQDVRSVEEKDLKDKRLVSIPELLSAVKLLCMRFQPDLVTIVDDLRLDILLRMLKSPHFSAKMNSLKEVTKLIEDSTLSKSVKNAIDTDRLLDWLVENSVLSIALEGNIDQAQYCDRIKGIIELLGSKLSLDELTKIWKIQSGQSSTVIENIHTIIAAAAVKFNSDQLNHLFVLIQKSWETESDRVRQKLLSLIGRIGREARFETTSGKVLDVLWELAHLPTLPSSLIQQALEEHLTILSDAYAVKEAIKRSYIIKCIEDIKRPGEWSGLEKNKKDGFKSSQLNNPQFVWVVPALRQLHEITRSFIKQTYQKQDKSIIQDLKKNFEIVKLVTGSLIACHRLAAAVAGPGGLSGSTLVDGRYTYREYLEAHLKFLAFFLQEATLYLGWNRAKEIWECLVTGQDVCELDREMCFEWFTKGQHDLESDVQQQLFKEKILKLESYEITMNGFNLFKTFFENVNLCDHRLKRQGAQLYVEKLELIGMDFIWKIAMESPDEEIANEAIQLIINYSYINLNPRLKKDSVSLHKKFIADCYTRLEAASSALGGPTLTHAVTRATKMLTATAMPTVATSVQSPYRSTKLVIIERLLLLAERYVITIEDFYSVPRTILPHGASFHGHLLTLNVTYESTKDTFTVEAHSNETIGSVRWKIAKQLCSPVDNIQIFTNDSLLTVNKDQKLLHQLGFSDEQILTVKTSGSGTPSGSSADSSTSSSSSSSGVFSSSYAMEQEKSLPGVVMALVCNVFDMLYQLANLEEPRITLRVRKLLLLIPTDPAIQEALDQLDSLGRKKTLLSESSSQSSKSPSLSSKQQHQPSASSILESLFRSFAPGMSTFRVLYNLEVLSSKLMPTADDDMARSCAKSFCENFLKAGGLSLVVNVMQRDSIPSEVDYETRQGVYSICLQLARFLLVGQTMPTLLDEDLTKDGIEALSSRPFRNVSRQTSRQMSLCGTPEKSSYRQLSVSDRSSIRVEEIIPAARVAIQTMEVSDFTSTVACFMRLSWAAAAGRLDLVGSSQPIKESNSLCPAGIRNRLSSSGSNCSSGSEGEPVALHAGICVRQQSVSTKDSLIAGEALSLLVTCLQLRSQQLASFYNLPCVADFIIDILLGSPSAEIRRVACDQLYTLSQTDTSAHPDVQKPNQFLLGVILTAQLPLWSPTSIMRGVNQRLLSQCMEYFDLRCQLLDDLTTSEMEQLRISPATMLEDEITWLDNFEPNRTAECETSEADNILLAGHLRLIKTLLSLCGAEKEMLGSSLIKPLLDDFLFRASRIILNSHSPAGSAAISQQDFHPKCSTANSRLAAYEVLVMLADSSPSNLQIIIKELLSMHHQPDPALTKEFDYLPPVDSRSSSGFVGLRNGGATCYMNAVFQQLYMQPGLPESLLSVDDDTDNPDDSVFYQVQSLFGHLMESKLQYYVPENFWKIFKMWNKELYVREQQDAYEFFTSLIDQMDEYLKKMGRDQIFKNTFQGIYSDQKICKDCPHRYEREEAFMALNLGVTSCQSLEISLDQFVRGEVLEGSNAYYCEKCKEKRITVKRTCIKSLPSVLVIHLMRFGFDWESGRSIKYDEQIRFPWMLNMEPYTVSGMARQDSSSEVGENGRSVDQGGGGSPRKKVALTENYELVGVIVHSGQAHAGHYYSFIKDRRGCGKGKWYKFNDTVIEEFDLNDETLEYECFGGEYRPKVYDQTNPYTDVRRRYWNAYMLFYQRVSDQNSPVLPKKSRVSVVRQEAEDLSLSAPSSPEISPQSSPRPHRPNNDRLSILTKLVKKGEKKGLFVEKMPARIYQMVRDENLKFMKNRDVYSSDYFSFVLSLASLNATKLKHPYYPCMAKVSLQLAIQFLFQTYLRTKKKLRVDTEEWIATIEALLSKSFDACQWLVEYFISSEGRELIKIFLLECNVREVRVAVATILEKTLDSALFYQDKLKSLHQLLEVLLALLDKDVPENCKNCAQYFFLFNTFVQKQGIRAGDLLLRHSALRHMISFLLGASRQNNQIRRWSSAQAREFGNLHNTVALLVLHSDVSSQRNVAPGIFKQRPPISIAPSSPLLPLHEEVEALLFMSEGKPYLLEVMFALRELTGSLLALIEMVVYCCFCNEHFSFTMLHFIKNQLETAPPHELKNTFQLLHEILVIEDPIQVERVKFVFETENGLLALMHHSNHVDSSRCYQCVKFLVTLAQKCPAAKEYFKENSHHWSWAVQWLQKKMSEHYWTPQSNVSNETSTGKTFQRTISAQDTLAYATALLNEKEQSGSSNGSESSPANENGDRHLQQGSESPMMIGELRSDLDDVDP
Method in brief: as §1

[4] = molecular target: T3, USP25 (UniProt Q9UHP3)
T3 sequence (whole entry): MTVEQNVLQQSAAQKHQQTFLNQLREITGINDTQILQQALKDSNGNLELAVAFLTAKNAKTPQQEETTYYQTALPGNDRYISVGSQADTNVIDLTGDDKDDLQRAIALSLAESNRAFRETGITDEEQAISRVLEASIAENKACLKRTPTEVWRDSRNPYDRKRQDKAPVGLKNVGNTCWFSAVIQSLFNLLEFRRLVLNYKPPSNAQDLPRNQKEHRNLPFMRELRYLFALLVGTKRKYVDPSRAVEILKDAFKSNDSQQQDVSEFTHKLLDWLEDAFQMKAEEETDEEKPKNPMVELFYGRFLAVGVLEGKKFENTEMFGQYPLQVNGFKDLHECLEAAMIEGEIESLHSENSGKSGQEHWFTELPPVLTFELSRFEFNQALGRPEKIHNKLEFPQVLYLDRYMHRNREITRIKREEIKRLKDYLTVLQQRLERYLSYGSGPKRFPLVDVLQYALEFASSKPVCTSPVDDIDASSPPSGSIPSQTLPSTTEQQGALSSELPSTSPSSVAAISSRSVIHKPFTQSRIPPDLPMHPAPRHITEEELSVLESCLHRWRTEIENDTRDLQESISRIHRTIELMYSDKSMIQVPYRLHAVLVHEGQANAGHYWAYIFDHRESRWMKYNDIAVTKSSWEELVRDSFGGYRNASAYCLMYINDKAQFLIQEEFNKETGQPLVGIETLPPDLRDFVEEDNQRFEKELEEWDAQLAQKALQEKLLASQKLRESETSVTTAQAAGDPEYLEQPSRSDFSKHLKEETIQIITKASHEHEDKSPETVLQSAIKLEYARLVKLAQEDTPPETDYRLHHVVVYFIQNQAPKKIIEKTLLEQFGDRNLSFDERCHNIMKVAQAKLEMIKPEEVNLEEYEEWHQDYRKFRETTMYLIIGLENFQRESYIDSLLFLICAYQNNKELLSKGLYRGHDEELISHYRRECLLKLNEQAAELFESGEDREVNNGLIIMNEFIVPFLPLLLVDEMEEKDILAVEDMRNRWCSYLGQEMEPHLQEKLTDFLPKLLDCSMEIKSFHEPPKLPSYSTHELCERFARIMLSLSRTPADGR
Method in brief: as §1

[5] = molecular target: T4, USP28 (UniProt Q96RU2)
T4 sequence (whole entry): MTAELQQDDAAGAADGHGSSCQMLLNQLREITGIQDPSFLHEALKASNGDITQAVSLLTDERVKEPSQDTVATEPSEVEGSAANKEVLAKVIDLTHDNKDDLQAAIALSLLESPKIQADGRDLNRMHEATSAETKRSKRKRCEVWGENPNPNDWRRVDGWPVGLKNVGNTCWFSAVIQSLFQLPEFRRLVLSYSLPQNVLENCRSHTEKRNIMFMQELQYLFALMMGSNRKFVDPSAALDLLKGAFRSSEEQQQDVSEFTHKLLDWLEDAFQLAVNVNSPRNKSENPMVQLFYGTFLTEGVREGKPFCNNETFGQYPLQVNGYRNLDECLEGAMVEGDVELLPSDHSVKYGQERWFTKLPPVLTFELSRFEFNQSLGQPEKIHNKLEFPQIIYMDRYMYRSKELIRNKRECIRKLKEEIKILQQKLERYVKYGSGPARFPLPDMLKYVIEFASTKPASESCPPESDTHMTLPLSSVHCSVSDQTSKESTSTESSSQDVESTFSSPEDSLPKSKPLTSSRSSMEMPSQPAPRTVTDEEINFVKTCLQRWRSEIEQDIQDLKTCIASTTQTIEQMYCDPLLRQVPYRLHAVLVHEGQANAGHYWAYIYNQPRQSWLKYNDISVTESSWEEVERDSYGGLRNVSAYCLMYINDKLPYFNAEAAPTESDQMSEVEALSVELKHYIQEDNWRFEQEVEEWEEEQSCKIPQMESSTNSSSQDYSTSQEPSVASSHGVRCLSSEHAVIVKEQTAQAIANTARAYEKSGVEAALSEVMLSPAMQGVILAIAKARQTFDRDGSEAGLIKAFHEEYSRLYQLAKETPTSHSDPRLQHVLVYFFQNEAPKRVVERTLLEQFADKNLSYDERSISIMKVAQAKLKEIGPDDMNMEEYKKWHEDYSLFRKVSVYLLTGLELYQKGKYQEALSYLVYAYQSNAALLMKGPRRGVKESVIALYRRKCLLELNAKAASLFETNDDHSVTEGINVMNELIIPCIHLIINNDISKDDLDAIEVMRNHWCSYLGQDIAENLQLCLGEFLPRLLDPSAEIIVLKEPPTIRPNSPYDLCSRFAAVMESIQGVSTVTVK
Method in brief: as §1

Measured: log2 ratio of Biotin-Ahx-Ub-VS probe labelling

O=C(CCl)NC1CCCCNC1=O (stereo not given)
inactive: [1] -0.125 | [2] -0.0454 | [3] -0.299 | [4] -0.212 | [5] -0.482
